Most compounds without a hit are left out; they make up all but 1.5% or so of the library.
cardiac RTF act – cardiac RTF calcium sensitivity activators, primary screen, biochemical, IANBD-TnC fluorescence, EC20 calcium | Troponin I, cardiac muscle (Homo sapiens) + Troponin T, cardiac muscle (Homo sapiens) + … | IANBD-labeled TnC RTF fluorescence at EC20 calcium; 0% EC20 calcium, 100% full calcium | activation, % at 7.2 µM | actives 0.24% (n = 340,000) | AID 493008, 2010;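 active means activation above the mean over all tested compounds plus 3 SD, cut at about 30% in these data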;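 further: rise in fluorescence read as greater calcium sensitivity of cardiac thin filaments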
IDE inh – human IDE inhibitors in live cells, primary screen, fluorescence polarization, HEK cells, FAbetaB substrate | inhibition, % at 5.59 µM | FAbetaB cleavage | AID 434962, 2010 | actives 0.41% (n = 320,000) | Insulin-degrading enzyme (Homo sapiens), P14735;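 active means percent inhibition above the average of all tested compounds plus 3 SD, set per screening campaign, cut at about 16% in these data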;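 further: IDE supplied by intact live HEK cells; FP after avidin binding of uncleaved biotin substrate so inhibition keeps polarization high; 0% = DMSO wells and 100% = 60 µM reference IDE inhibitor Ii1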
CRFBP-R2 block – antagonists of CRF-BP/CRF-R2 complex, primary screen, cell-based, HEK293, calcium dye fluorescence, uHTS; CRF-induced calcium fluorescence; inhibition, % at 11.8 µM; actives 0.59% (n = 350,000); AID 588475, 2011;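 active means inhibition of the ligand-induced calcium signal above about 50% at the single tested concentration, limit read from the data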
Cardiac RTF inh – cardiac RTF calcium sensitivity inhibitors, primary screen, biochemical, IANBD-TnC fluorescence, EC70 calcium. IANBD-labeled cardiac RTF, Ca2+ fluorescence. Troponin I, cardiac muscle (Homo sapiens) + Troponin T, cardiac muscle (Homo sapiens) + …. inhibition, % at 7.15 µM. actives 0.12% (n = 340,000);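 active means inhibition above the mean inhibition of all tested compounds plus 3 SD, cut at about 17% in these data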;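 further: assay run at fixed EC70 calcium of 1.6 mM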
CRFBP-R2 agonist – agonists of CRF-BP/CRF-R2 complex, primary screen, cell-based, HEK293, calcium dye fluorescence, uHTS; CRF-binding protein / CRF receptor 2 complex (human); calcium dye fluorescence (FLIPR); percent of saturating CRF peptide response; activation, % at 13.2 µM; actives 0.46% (n = 350,000); AID 588473, 2011;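 active means activation of at least 50%, plus an integration ratio under a set limit after plate pattern correction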;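 further: plate controls were neutral control wells without compound for no effect and CRF at EC100 for full effect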
IDE act – human IDE activators in live cells, primary screen, fluorescence polarization, HEK cells, FAbeta-B substrate | Insulin-degrading enzyme (Homo sapiens), P14735 | FAbeta-B cleavage; 0% vehicle, 100% cell-free pure enzyme wells | activation, % at 5.96 µM | actives 0.073% (n = 340,000);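 active means activation above the mean of all tested compounds plus 3 SD, set per screening campaign, cut at about 17% in these data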
The depositor's hits bear a star; . = not tested or not shown.

SMILES | cardiac RTF act | IDE inh | CRFBP-R2 block | Cardiac RTF inh | CRFBP-R2 agonist | IDE act
CCCCOc1ccc(-c2nc(/C=N/c3nccs3)c(O)o2)cc1 | 1.9 | 2.1 | -12.5 | -4.5 | -0.6 | 3.0
O=C(NCCCCc1ccccc1)c1cccc([N+](=O)[O-])c1 | 0.8 | -1.7 | 40.4 | 3.1 | -0.7 | 4.2
CC(/C=C/c1ccccc1)=N\Nc1nc2c(c(=O)[nH]c(=O)n2C)n1CCO | . | 3.3 | 7.9 | . | -1.6 | .
CC(=O)Nc1ccc(N=Cc2c(O)c(C(=O)Nc3ccccc3)cc3ccccc23)cc1 | . | -3.3 | -88.3 | . | 114.8* | .
COC(=O)c1scc(C)c1NC(=O)Nc1ccccc1 | 1.0 | 6.4 | 15.7 | -9.7 | -0.8 | -2.6
CC(=O)N1CCc2ccc(S(=O)(=O)N3CCN(C)CC3)cc21 | -5.0 | -0.9 | -104.8 | 5.2 | 203.0* | 1.3
Cc1ccc(CN2CC(C(=O)NCCCSc3ccccc3)CC2=O)cc1 (centres undefined) | 0.4 | 1.9 | 56.0* | -5.6 | 0.6 | 5.0
Cc1onc(-c2ccccc2Cl)c1C(=O)NCc1ccc(N2CCCC2=O)cc1 | 1.7 | 2.1 | 57.2* | -4.8 | 11.1 | 2.7
CCC1CCCCN1CCCNC(=O)c1cn(C)c2ccc(S(=O)(=O)N(C)C3CCCCC3)cc2c1=O (centres undefined) | 1.4 | 0.3 | 56.2* | -2.5 | 0.5 | 3.2
Cc1c(N=C2N=C(NC(=O)c3cccs3)c3ccccc32)c(=O)n(-c2ccccc2)n1C | 15.2 | 2.8 | -66.3 | -31.5 | 89.5* | -24.2
CN(C)c1ccc(/C=C2\N=C(c3ccc(Cl)c([N+](=O)[O-])c3)NC2=O)cc1 | 0.3 | 10.0 | -105.8 | -5.5 | 62.5* | -0.2
C=CCN1C(=O)/C(=C/c2ccc(OC(C)=O)c(OCC)c2[N+](=O)[O-])SC1=S | -5.6 | . | 58.8* | -5.0 | 46.1 | -5.0
COc1cc(NC(=O)NS(=O)(=O)c2ccc(C)cc2)cc(OC)c1 | -0.3 | 1.1 | -6.0 | 2.9 | 0.5 | 0.5
CCC(=O)Nc1ccc(NC(=S)NC(=O)c2oc3ccccc3c2C)cc1 | 17.1 | 0.6 | 20.8 | 3.4 | 15.5 | 1.9
CN(C)CCNc1ncnc2c1sc1nc(-c3ccccc3)c3c(c12)CCCC3 | 9.4 | 1.4 | 21.5 | 0.8 | 2.4 | 31.6*
Cc1ccc(N(C(=O)c2nsc(Cl)c2Cl)C(C(=O)NC2CCCC2)c2ccc(O)cc2)cc1C (centres undefined) | -5.5 | 9.7 | 87.8* | -1.9 | -6.2 | 5.3
Cc1csc(NC(=O)Cc2ccc(Br)cc2)n1 | -0.2 | 3.6 | 62.7* | -6.0 | 2.8 | 6.2
CCc1cc(C(=O)N(Cc2ccccc2)c2c(N)n(CCOC)c(=O)[nH]c2=O)sc1C | 7.6 | 5.5 | -0.4 | 5.7 | 1.3 | -5.1
O=C(CCN1C(=O)/C(=C/c2ccco2)SC1=S)Nc1ccc(O)cc1C(=O)O | -0.4 | . | -11.5 | -6.7 | 5.0 | -3.2
C[C@H](CO)N1C[C@H](C)[C@@H](CN(C)S(=O)(=O)c2ccc(-c3ccccc3)cc2)OCc2cn(nn2)CCCC1=O | . | . | -9.9 | . | -0.6 | .
NC(CSC1(c2ccc(Cl)cc2)c2ccccc2-c2ccccc21)C(=O)O (centres undefined) | 3.4 | . | 5.0 | -4.6 | -1.8 | -5.0
Cn1c(N)c(C(=O)COC(=O)Cc2ccc(Cl)cc2)c(=O)n(C)c1=O | 1.7 | . | 16.4 | 1.2 | -1.6 | -0.7
OCCCc1nc2n(n1)C(c1cccs1)C=C(c1ccccc1)N2 (centres undefined) | . | 78.3* | . | . | . | .
O=C(O)c1cc(NN=C2c3ccccc3-c3ccccc32)ccc1Cl | -3.5 | -4.8 | 50.3* | 0.5 | -0.5 | 5.0
Cc1cccc(NS(=O)(=O)c2cccc(C(=O)N3CCN(c4ccccn4)CC3)c2)c1 | -4.4 | 0.4 | 115.1* | 3.5 | -1.9 | -10.0
COc1cc(NC(=O)CSc2nc3[nH]ncc3c(=O)n2-c2ccccc2C)cc(OC)c1OC | -2.5 | 4.3 | -6.7 | -8.1 | -1.5 | 4.1

Screening results deposited in PubChem BioAssay by several laboratories.
